Results: PubChem BioAssay (NCATS)
Results filed as inconclusive are left out. Calls of active or inactive are those of the source. Unless noted, calls follow the shape of the dose curve; as a rule, active = well fitted curve in the direction sought with a large enough effect; inconclusive = small, poorly fitted or top-dose-only effect, or another doubt; inactive = no such curve, though single readings can be large; an effect the other way counts as inactive or inconclusive.

Experiments:
[1] = Cell Viability - BJ (AID 421; calls by dose curve;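 also: potency is read from the fitted curve at half-maximal effect; cells exposed to compound for 40 hours at 37 °C before readout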); details: BJ fibroblast viability, qHTS
Summary of the method: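 Cytotoxicity as drop in intracellular ATP (CellTiter-Glo, 20 min RT) after 40 hr compound exposure of BJ fibroblasts at 37 °C. Titrations scaled between DMSO and 100 uM tamoxifen, Hill-fitted for AC50.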

[2] = Cell Viability - Jurkat (AID 426;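 active = dose-dependent loss of cell ATP signal giving a full or clear fitted curve, ranked by lower potency value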; also: potency is read from the fitted curve at half-maximal effect); details: qHTS
Summary of the method: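 qHTS, 1536-well; Jurkat E6-1, 5000 cells/well, complete medium; cpd 40 hr, 37 °C; CellTiter-Glo 20 min RT; luminescence. AC50 by Hill fit.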

[3] = Cell Viability - Hek293 (AID 427;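 active = compounds whose dose-response curve shows a full or clear partial loss of cell viability, called from curve shape rather than a numeric limit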;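 also: potency is read from the fitted curve at half-maximal effect; cells exposed to compound for 40 hours at 37 °C before reading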); details: qHTS
Summary of the method: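 Luminescent ATP content (CellTiter-Glo, 20 min at room temperature) was measured after a 40 hr, 37 °C compound exposure of HEK293 cells. AC50 values came from Hill-equation fits of qHTS concentration-response data normalized to DMSO and 100 uM tamoxifen.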

[4] = Cell Viability - MRC5 (AID 434; calls by dose curve;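 also: potency is read from the fitted curve at half-maximal effect; potency reflects cytotoxicity seen as loss of intracellular ATP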); details: MRC5 lung fibroblast viability, qHTS
Summary of the method: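 MRC5 normal human lung fibroblasts, 1500 cells/well, exposed to compound for 40 hr at 37 C. Cellular ATP was read by CellTiter-Glo luminescence; data normalized to DMSO and 100 uM tamoxifen, with AC50 from Hill fits.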

[5] = Cell Viability - SK-N-SH (AID 435; calls by dose curve;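 also: potency is read from the fitted curve at half-maximal effect; compound exposure lasted 40 h at 37 °C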); details: SK-N-SH neuroblastoma cell viability qHTS
Summary of the method: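 SK-N-SH human neuroblastoma cells (1500/well) were exposed to compounds in complete medium for 40 h at 37 °C, and intracellular ATP was then measured by CellTiter-Glo luminescence. AC50 was taken from Hill fits, normalized to DMSO and 100 uM tamoxifen.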

[6] = target: Mitogen-activated protein kinase 10 (Mus musculus) (UniProt Q61831); test: JNK3 AlphaScreen Assay (AID 530; active = well fitted curve in either direction with a large enough effect, not every such curve was filed as active;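 also: kinase came from lysate of stimulated human HepG2 cells; signal reports phosphorylation of biotinylated GST-cJun 1-79 at Ser73 with 10 µM ATP; % is scaled to controls: 0 for no effect and ±100 for the full control effect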); details: JNK3 lysate, c-Jun phosphorylation; series mostly up to 57.1 µM
Summary of the method: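 Pre-activated (IL-1β/TNFα) JNK3 in HepG2 lysates phosphorylates biotin-GST-cJun(1-79), 10 uM ATP; anti-phospho-cJun(Ser73) AlphaScreen read at room temperature, pH 7.6 Tris buffer. Compounds pre-incubated 15 min as titrations.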

[7] = Cell Viability - N2a (AID 540); details: N2a mouse neuroblastoma cell viability; activity change, negative = cytotoxicity: at 92.2 µM (top of the series);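 also: plate controls were DMSO alone for no effect and tamoxifen control for full effect; nearly all actives have a fitted effect of over 45% in size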
Summary of the method: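 Luminescent ATP signal (CellTiter-Glo, 20 min at room temperature) served as the viability read-out after N2a cells were treated with compounds for 40 hours at 37 °C. Concentration-response data were fitted to the Hill equation for AC50.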

[8] = Cell Viability - NIH 3T3 (AID 541); details: NIH 3T3 cell viability, qHTS; activity change, negative = cytotoxicity: at 92.2 µM (top of the series);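 also: plate controls were DMSO alone for no effect and tamoxifen positive control for full effect; nearly all actives have a fitted effect of over 25% in size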
Summary of the method: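 Luminescent ATP signal (CellTiter-Glo) served as the viability read-out after NIH 3T3 cells were exposed to compounds over a concentration range for 40 hr at 37 °C. Hill-equation modelling of concentration-response data gave AC50.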

[9] = Cell Viability - HUV-EC-C (AID 542); details: HUV-EC-C endothelial cell viability, qHTS; series mostly up to 92.2 µM; also: % is scaled to controls: 0 for no effect and ±100 for the full control effect; nearly all actives have a fitted effect of over 35% in size
Summary of the method: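 qHTS cytotoxicity: HUV-EC-C, 1000 cells/well, 5 hr settle, compound 40 hr 37 °C, CellTiter-Glo, luminescence. AC50 via Hill equation.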

[10] = Cell Viability - H-4-II-E (AID 543); details: H-4-II-E rat hepatoma viability; series mostly up to 92.2 µM; also: % is scaled to controls: 0 for no effect and ±100 for the full control effect; nearly all actives have a fitted effect of over 35% in size
Summary of the method: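 Luminescent ATP signal (CellTiter-Glo) served as the viability read-out, with cytotoxicity seen as a concentration-dependent ATP drop. Cells were treated for 40 hours in complete medium. AC50 values derive from Hill-equation modelling.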

[11] = Cell Viability - SH-SY5Y (AID 544); details: SH-SY5Y neuroblastoma cell viability; viability change, negative = cytotoxic: at 92.2 µM (top of the series); also: nearly all actives have a fitted effect of over 55% in size
Summary of the method: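 Luminescent ATP read-out (CellTiter-Glo) measures loss of viable SH-SY5Y neuroblastoma cells after 40 hr compound exposure at 37 °C. AC50 values derive from standard Hill modelling of qHTS concentration-response data.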

[12] = Cell Viability - Renal Proximal Tubule (AID 545); details: renal proximal tubule cells viability, primary cells of rat origin; series mostly up to 91.7 µM; also: nearly all actives have a fitted effect of over 40% in size
Summary of the method: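 Primary rat renal proximal tubule cells (1000/well) were treated with compounds for 40 hr at 37 °C in complete medium. Intracellular ATP was measured by CellTiter-Glo luminescence, and AC50 values came from Hill-equation fits of concentration-response data.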

[13] = Cell Viability - Mesenchymal (AID 546); details: mesenchymal cells viability, qHTS; series mostly up to 91.7 µM;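 also: cells exposed to compound for 40 hours before reading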
Summary of the method: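 Human kidney mesenchymal cells from normal renal glomeruli, 1000 cells/well, rested 5 hr at 37 °C, then treated 40 hr at 37 °C in complete medium. Cellular ATP read by CellTiter-Glo luminescence; AC50 from Hill-equation fits.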

[14] = Cellular Toxicity (caspase-3) Jurkat (AID 655); details: Jurkat caspase-3 activation, luminescence; caspase-3 activation: at 92.2 µM (top of the series), DMSO = 0%, tamoxifen = 100%;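 also: cells exposed to compound for 16 h at 37 °C before reading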
Summary of the method: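 Jurkat cells (5000/well) in complete medium were treated with compounds for 16 hr at 37 °C, then Caspase-Glo 3/7 luminescence was read after 20 min at room temperature. Data normalized to DMSO (basal) and 100 uM tamoxifen (100%); AC50 from Hill fit.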

[15] = Cellular Toxicity (caspase-3) HUV-EC-C (AID 656); details: HUV-EC-C cells, caspase-3 activation (apoptosis), vehicle = 0, 100 µM tamoxifen = 100%; series mostly up to 92.2 µM
Summary of the method: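 HUV-EC-C endothelial cells, 1000/well, were pre-incubated 5 hr at 37°C, then exposed to compounds for 16 hr at 37°C. Caspase-Glo 3/7 luminescence was read after 20 min at room temperature. AC50 came from Hill fits, normalized to DMSO and 100 uM tamoxifen.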

[16] = Cellular Toxicity (caspase-3) SHSY5Y (AID 657); details: SH-SY5Y caspase-3 activation, DMSO zero, 10 µM staurosporine = 100%; series mostly up to 91.7 µM
Summary of the method: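 SH-SY5Y human neuroblastoma cells (1500/well) were treated with compounds for 16 h at 37 °C, then Caspase-Glo 3/7 luminescence was read after 1 h at room temperature. Data normalized to DMSO and 10 uM staurosporine; AC50 from Hill fits.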

[17] = Cellular Toxicity (caspase-3) BJ (AID 658); details: BJ fibroblasts, luminescence, normalized: DMSO 0%, staurosporine 100%; series mostly up to 91.7 µM
Summary of the method: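 BJ human foreskin fibroblasts, 1000 cells/well, treated 16 hours at 37 °C in complete medium; caspase 3/7 activity by Caspase-Glo luminescence after 1 hr at room temperature. Normalized to DMSO and 10 uM staurosporine; AC50 from Hill fits.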

[18] = Cellular Toxicity (caspase-3) MRC-5 (AID 659); details: MRC-5 cells, luminescence, normalized: DMSO 0%, 10 µM staurosporine 100%; series mostly up to 91.7 µM
Summary of the method: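 MRC-5 human normal lung fibroblasts, 1500 cells/well, treated 16 h at 37 °C in complete medium. Caspase 3/7 measured by Caspase-Glo luminescence after 1 h at room temperature. Normalized to DMSO and 10 uM staurosporine; AC50 from Hill fit.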

[19] = Cellular Toxicity (caspase-3) HepG2 (AID 654); details: HepG2 caspase-3 activation, luminescence; series mostly up to 92.2 µM;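 also: cells exposed to compound for 16 hours before reading; 0% = DMSO alone and 100% = caspase signal from 100 µM tamoxifen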
Summary of the method: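 Cells plated 5 hr at 37 °C, compound added, incubated 16 hr at 37 °C. Caspase-Glo 3/7 reagent followed, 20 min at room temperature, then luminescence read. Activation scored as signal increase; AC50 from Hill fit.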

[20] = Cell Viability - HepG2 (AID 433; calls by dose curve;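 also: potency is read from the fitted curve at half-maximal effect; potency for ATP loss meaning cytotoxicity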); details: qHTS
Summary of the method: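 HepG2 hepatocellular carcinoma cells (1500/well) were treated with compounds for 40 h at 37 °C in complete medium; intracellular ATP was read by CellTiter-Glo luminescence. Data were normalized to DMSO and 100 uM tamoxifen, and AC50 came from Hill fits.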

C/C=C(/C)C#N
inactive: Potency [1] > 92 µM | Potency [2] > 92 µM | Potency [3] > 92 µM | Potency [4] > 92 µM | Potency [5] > 92 µM | outcome [6] | activity change, negative = cytotoxicity [7] -3.64% | Potency [8] | Potency [9] | Potency [10] | Potency [11] | Potency [12] | Potency [13] | caspase-3 activation [14] 1.22% | outcome [15] | outcome [16] | outcome [17] | outcome [18]

CCOc1ccc(NC(C)=O)cc1N
inactive: Potency [1] > 92 µM | Potency [2] > 92 µM | Potency [3] > 92 µM | Potency [4] > 92 µM | Potency [5] > 92 µM | outcome [6] | activity change, negative = cytotoxicity [7] -12.5% | Potency [8] | Potency [9] | Potency [10] | Potency [12] | Potency [13] | Potency [19] | caspase-3 activation [14] 0.0364% | outcome [15] | outcome [16] | outcome [17] | outcome [18]

Nc1ccccc1S(=O)(=O)O
inactive: Potency [1] > 92 µM | Potency [2] > 92 µM | Potency [3] > 92 µM | Potency [4] > 92 µM | Potency [5] > 92 µM | outcome [6] | activity change, negative = cytotoxicity [7] 4.97% | Potency [8] | Potency [9] | Potency [10] | Potency [11] | Potency [12] | Potency [13] | Potency [19] | caspase-3 activation [14] 1.01% | outcome [15] | outcome [16] | outcome [17] | outcome [18]

C=CCCC
inactive: Potency [1] > 92 µM | Potency [2] > 92 µM | Potency [3] > 92 µM | Potency [4] > 92 µM | Potency [5] > 92 µM | outcome [6] | activity change, negative = cytotoxicity [7] 1.78% | Potency [8] | Potency [9] | Potency [10] | Potency [11] | Potency [12] | Potency [13] | Potency [19] | caspase-3 activation [14] -0.379% | outcome [15] | outcome [16] | outcome [17]

CO[Si](CCCNCCC[Si](OC)(OC)OC)(OC)OC
inactive: Potency [1] > 92 µM | Potency [2] > 92 µM | Potency [3] > 92 µM | Potency [20] > 92 µM | Potency [4] > 92 µM | Potency [5] > 92 µM | outcome [6] | activity change, negative = cytotoxicity [7] -27% | Potency [9] | Potency [11] | Potency [13] | Potency [19] | outcome [15] | outcome [16] | outcome [17]

O=C(O)c1cc(Cl)cc(Cl)c1
inactive: Potency [1] > 92 µM | Potency [2] > 92 µM | Potency [3] > 92 µM | Potency [4] > 92 µM | Potency [5] > 92 µM | outcome [6] | activity change, negative = cytotoxicity [7] -1.73% | Potency [8] | Potency [9] | Potency [10] | Potency [11] | Potency [12] | Potency [13] | caspase-3 activation [14] -1.52% | outcome [15] | outcome [16] | outcome [18]

O=C(Cl)c1ccccc1[N+](=O)[O-]
inactive: Potency [1] > 92 µM | Potency [2] > 92 µM | Potency [3] > 92 µM | Potency [4] > 92 µM | Potency [5] > 92 µM | outcome [6] | activity change, negative = cytotoxicity [7] 0.882% | Potency [8] | Potency [9] | Potency [10] | Potency [11] | Potency [12] | Potency [13] | Potency [19] | caspase-3 activation [14] 0.685% | outcome [15] | outcome [16] | outcome [17] | outcome [18]

O=[N+]([O-])c1ccc(CCO)cc1
inactive: Potency [1] > 92 µM | Potency [2] > 92 µM | Potency [3] > 92 µM | Potency [4] > 92 µM | Potency [5] > 92 µM | outcome [6] | activity change, negative = cytotoxicity [7] -10.2% | Potency [10] | Potency [11] | Potency [12] | Potency [19] | caspase-3 activation [14] -1.91% | outcome [15] | outcome [16] | outcome [17] | outcome [18]

C=CCCCCCCC=C
inactive: Potency [1] > 92 µM | Potency [2] > 92 µM | Potency [3] > 92 µM | Potency [4] > 92 µM | Potency [5] > 92 µM | outcome [6] | activity change, negative = cytotoxicity [7] -4.21% | Potency [8] | Potency [9] | Potency [10] | Potency [11] | Potency [12] | Potency [13] | Potency [19] | caspase-3 activation [14] 2.57% | outcome [15] | outcome [16] | outcome [17] | outcome [18]

O=Cc1ccc(Cl)cc1
inactive: Potency [1] > 92 µM | Potency [2] > 92 µM | Potency [3] > 92 µM | Potency [4] > 92 µM | Potency [5] > 92 µM | outcome [6] | activity change, negative = cytotoxicity [7] -2.43% | Potency [8] | Potency [9] | Potency [10] | Potency [11] | Potency [12] | Potency [13] | Potency [19] | caspase-3 activation [14] -1.13% | outcome [15] | outcome [16] | outcome [17] | outcome [18]

CC(=O)C1(C)CC2=C(CCCC2(C)C)CC1C (stereo unspecified)
inactive: Potency [1] > 92 µM | Potency [2] > 92 µM | Potency [3] > 92 µM | Potency [4] > 92 µM | Potency [5] > 92 µM | outcome [6] | activity change, negative = cytotoxicity [7] -8.12% | Potency [8] | Potency [9] | Potency [11] | Potency [12] | Potency [13] | Potency [19] | caspase-3 activation [14] -0.117% | outcome [15] | outcome [16] | outcome [17] | outcome [18]
